# Experimental data as given in PubChem BioAssay (NCATS).
# Inconclusive results are not listed. Entries that show only a call come without a potency. Activity calls are given as the source filed them. Calls come from the whole dose curve; as a rule, active = well fitted curve in the direction sought with a large enough effect; inconclusive = small, poorly fitted or top-dose-only effect, or another doubt; inactive = no such curve, though single readings can be large; an effect the other way counts as inactive or inconclusive.
# How the values were obtained:
# [1] = qHTS assay to identify small molecule inhibitors of chordoma cells - UCH-1 (AID 1259355); details: UCH-1 chordoma viability, CellTiter-Glo, 48 h, combination, with auranofin plus four topoisomerase inhibitors; series mostly up to 46.1 µM; note: nearly all actives have a fitted effect of over 55% in size
# Method in brief: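 Cells (800/well) were seeded and left overnight at 37 C, 5% CO2, then treated with drugs at 15 concentrations plus a combination mix of auranofin, camptothecin, doxorubicin, rubitecan and topotecan. Viability after 48hr was read by CellTiter-Glo luminescence.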
# [2] = qHTS assay to identify small molecule inhibitors of chordoma cells - UCH-2 (AID 1259356); details: UCH-2 chordoma viability, CellTiter-Glo ATP luminescence, 48 h; series mostly up to 46.1 µM
Compound,Potency [1],Potency [2]
CC(CCc1ccccc1)NCC(O)c1ccc(O)c(C(N)=O)c1 (stereo unspecified),inactive,inactive
CN1C2CCC1CC(OC(=O)c1c[nH]c3ccccc13)C2 (stereo unspecified),inactive,
CC(=O)Oc1ccc(C(=C2CCCCC2)c2ccc(OC(C)=O)cc2)cc1,inactive,inactive
CC(=O)CC(c1ccc([N+](=O)[O-])cc1)c1c(O)c2ccccc2oc1=O (stereo unspecified),inactive,inactive
CN(C(=O)CN(CCO)CC(=O)N(C)C(C)(C)Cc1ccccc1)C(C)(C)Cc1ccccc1,inactive,inactive
O=C1OC(c2ccc(O)cc2)(c2ccc(O)cc2)c2ccccc21,inactive,inactive
NC(=O)CC[C@@H]1NC(=O)[C@H](Cc2ccccc2)NC(=O)[C@H](Cc2ccc(O)cc2)NC(=O)CCSSC[C@@H](C(=O)N2CCC[C@H]2C(=O)N[C@@H](CCCN=C(N)N)C(=O)NCC(N)=O)NC(=O)[C@H](CC(N)=O)NC1=O,inactive,inactive
COc1cc(N)c(Cl)cc1C(=O)NC1CCN(CCCOc2ccc(F)cc2)CC1OC (stereo unspecified),inactive,inactive
COc1ccc(/C=C/C(=O)c2ccc(OC)cc2OC)cc1,inactive,inactive
CC(=O)OCC(=O)NCCCOc1cccc(CN2CCCCC2)c1,inactive,inactive
CN1C(CCl)Nc2cc(Cl)c(S(N)(=O)=O)cc2S1(=O)=O (stereo unspecified),inactive,inactive
c1ccc(OCc2ccc(CCCN3CCOCC3)cc2)cc1,inactive,inactive
CCCCc1nc(Cl)c(CO)n1Cc1ccc(-c2ccccc2-c2nn[nH]n2)cc1,inactive,inactive
COc1cccc(CCc2ccccc2OCC(CN(C)C)OC(=O)CCC(=O)O)c1 (stereo unspecified),inactive,
